From PubChem BioAssay
The list is not random: actives were taken first. Their share in the collection is about 4.2%.
SW480 rereplic: inducers of DNA re-replication in SW480 colon cancer cells; hit rate 1.8% among 340,000; SW480 DNA re-replication, Hoechst DNA content imaging, 48 h; Potency, µM (doses to about 46.1 µM), most hits filed as activators; further: nearly all actives have a fitted effect of over 55% in size
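Quantitative HTS format with DMSO vehicle controls; 48 hr drug incubation at 37 C, then 40 min Hoechst staining and scanning imager measurement at 405 nm excitation.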
Mito fusion yeast: blocks mitochondrial division or promotes mitochondrial fusion. Potency, µM (top dose mostly 46.1 µM), usual class: activators. S. cerevisiae fusion-defective mutant growth rescue, CellTiterGlo 48 h. AID 485298. hit rate 0.23% among 320,000; further: nearly all actives have a fitted effect of over 45% in size
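Growth-rescue viability read-out: after 48 h at the non-permissive 37C in glycerol/ethanol YPEG, yeast mitochondrial fusion mutants are measured by CellTiterGlo luminescence; compounds (23 nl pinned per well) restoring growth score as division inhibitors or fusion activators.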
MCF10A rerep: DNA re-replication induction in MCF 10a cells; MCF 10A DNA re-replication, Hoechst nuclear intensity, 48 h; Potency, µM (top dose mostly 46.1 µM), usual class: activators; hit rate 2.9% among 350,000; AID 624296; further: nearly all actives have a fitted effect of over 50% in size
Integrin act MD: activates integrin-mediated alleviation for muscular dystrophy | hit rate 0.064% among 350,000 | AID 624291 | alpha7betagal myoblasts, beta-gal FDG fluorescence, 48 h | Potency, µM (series often up to 38.3 µM), usual class: activators; further: nearly all actives have a fitted effect of over 60% in size
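Alpha7betagal+/- myoblasts (passage 13) were plated 16-24 hr, then exposed to compounds (1:260 dilution of DMSO stock) for 48 hours at 37C. After MPER lysis, β-galactosidase reporter activity was read as FDG fluorescence (ex 480/em 540) after 30 minutes.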
AT treatment: potential ataxia-telangiectasia treatment. hit rate 0.19% among 320,000. AID 485349. Potency, µM (titrated, usually from 57.5 µM), usual class: activators. F2112 A-T fibroblasts, KAP-1 phosphorylation AlphaLISA; neocarzinostatin DNA damage 30 min before lysis; further: nearly all actives have a fitted effect of over 45% in size
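ATM-like activity read as KAP-1 phosphorylation via AlphaLISA donor/acceptor antibody pairs after lysis and 6 hr at 25C. Cells were ATM-null patient fibroblasts (F2112, hTERT), dosed 60 min, then exposed to the DSB inducer NCS for 30 min.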
Numbers stand for hits; - = inactive; ? = inconclusive; . = no result given; ! = not active in a repeat. The call rests on the fitted dose curve; in most records, active means well fitted activation curve with a large enough effect; inconclusive means small, poorly fitted or top-dose-only effect; inactive means no such curve, though single readings can be large or run the other way.

SMILES	SW480 rereplic	Mito fusion yeast	MCF10A rerep	Integrin act MD	AT treatment
NS(=O)(=O)c1ccc(NC(=O)CN2C(=O)C3C4C=CC(C4)C3C2=O)cc1 (stereo not given)	-	-	-	-	-
COC(=O)c1ccc(N/N=C/c2cc([N+](=O)[O-])cc(OC)c2O)cc1	-	-	-	-	-
Cn1nc(C(=O)NNC(=O)c2ccccc2Br)c2ccccc2c1=O	-	-	-	-	-
O=C(NC12CC3CC(CC(C3)C1)C2)c1ccc(=O)oc1	-	-	-	-	-
O=C(NC(=S)NC1CCC(O)CC1)c1ccco1 (stereo not given)	-	.	-	-	-
O=c1cc(O)c2sc(Nc3cccc(C(F)(F)F)c3)nc2[nH]1	?	-	-	-	-
Cc1cccc(NC(=O)CCCN2C(=O)C(c3ccccc3)Oc3cccnc32)c1C (stereo not given)	-	-	-	-	-
CCCC(c1nnnn1C1CCCC1)N1CCN(c2ccccc2F)CC1 (stereo not given)	-	8.9µM	-	-	-
Cc1occc1C(=O)N/N=C/C1=C(N2CCOCC2)C(=C\c2ccc(Cl)cc2)/CC1	?	-	18µM	-	-
O=C(O)/C=C/C(=O)N1CCN(C(=O)/C=C/C(=O)O)CC1	-	-	-	-	-
N#C/C(=C/c1ccc(N2CCCCCC2)o1)c1ccc(F)cc1	12µM	.	3.3µM	-	.
COc1ccc(C(=O)OCC(=O)c2ccco2)cc1[N+](=O)[O-]	.	.	.	-	.
Cc1ccc2[nH]c(=O)c(C3C(C#N)=C(N)Oc4c3ccc3cccnc43)cc2c1 (stereo not given)	?	-	?	-	-
NC(=O)c1ccc(NC(=O)COC(=O)CCC2CCCCC2)cc1	-	.	-	-	-
CS(=O)(=O)c1ccc(-c2sc3ccccc3c2C#CCCO)cc1	-	.	?	-	?
Cc1cccc(NC(=O)CSc2nc(C)c(CC(=O)c3ccc(Br)cc3)c(C)c2C#N)c1C	-	-	1.03µM	-	-
Cc1c(NC(=O)COC(=O)c2cc(-c3ccc(-c4ccccc4)cc3)nc3ccccc23)c(=O)n(-c2ccccc2)n1C	.	-	20.6µM	-	-
CN(C)CC1CCC/C(=C\c2ccc(OC(=O)/C=C/c3ccc(Cl)c(Cl)c3)cc2)C1=O (stereo not given)	-	.	-	-	.
CC(CCc1ccc(O)cc1)NC(c1ccccc1)c1ccc(Cl)cc1 (stereo not given)	?	-	16µM	-	-
O=C(O)CCc1nc(-c2ccccc2)c(-c2ccccc2)o1	-	16.4µM!	-	.	.
Oc1c(C(c2ccccn2)N2CCCCC2)cc(Cl)c2cccnc12 (stereo not given)	?	-	20.6µM	-	-
Cc1ccc(S(=O)(=O)NCC2CCC(C(=O)NCCCN3CCCC3=O)CC2)cc1 (stereo not given)	-	-	-	-	-
CC(C)(COP(=O)(O)OP(=O)(O)OC[C@H]1O[C@@H](n2cnc3c(N)ncnc32)[C@H](O)[C@@H]1OP(=O)(O)O)C(O)C(=O)NCCC(=O)NCCS (stereo not given in full)	-	.	-	.	.
CCOC(=O)c1c(NC(=O)CN2C(=O)c3ccccc3C2=O)sc(Cc2ccc3c(c2)OCO3)c1C	-	-	-	-	-
Cc1cc2nc(N3C(=O)CNC3=S)sc2cc1C	?	?	15µM	-	-
SMILES	SW480 rereplic	Mito fusion yeast	MCF10A rerep	Integrin act MD	AT treatment
CCN(c1ccccc1)S(=O)(=O)c1ccc(C(=O)N(CCCN(C)C)c2nc3c(C)cccc3s2)cc1	?	-	?	-	-
Cc1cccc(C)c1NC(=O)CCCN1C(=O)C(c2ccccc2)Oc2cccnc21 (stereo not given)	-	12.6µM	-	-	-
COc1ccc2c(c1)NC(c1ccc(N(C)C)cc1)c1cccn1-2 (stereo not given)	18µM	-	?	-	?
O=C(NC1CC1)c1ccc(S(=O)(=O)NCC2CCCCC2)cc1	-	-	5.8µM	-	-
Cc1cc(C(=O)CCC(=O)N2CCN(c3ccccc3)CC2)c(C)s1	-	-	-	-	-
Cc1ccc(C(=O)/C=C/c2c[nH]c3ccccc23)cc1	-	-	-	-	-
NC1(C(=O)O)CCCCC1c1ccccc1 (stereo not given)	-	.	-	-	.
CC(C)C1N=C(c2ccc3c(c2)OCO3)CC(c2ccccc2O)N1 (stereo not given)	?	-	21µM	?	-
CCCCc1cc(=O)oc2cc(C)c(CN3CCCC3)c(O)c12	-	-	?	-	-
Cn1c(CCN2CCN(c3ccccn3)CC2)nc2cc(NS(=O)(=O)c3ccccc3)ccc21	?	-	23µM	?	-
O=C(CCN1CCOCC1)c1ccccc1	-	-	2.59µM	-	.
C#CCOCCOCCOCCNc1nc(N2CCN(C(=O)[C@H]([C@@H](C)CC)n3cc([C@@H](N)CO)nn3)CC2)nc(N2CCN(C(=O)[C@H]([C@@H](C)CC)n3cc([C@@H](N)CO)nn3)CC2)n1	.	-	.	.	40µM
Cc1ccc(C(=O)Nc2ccc(S(=O)(=O)Nc3cnc4ccccc4n3)cc2)cc1	-	-	-	-	-
CC(=O)N(\C=C/C=C/C=C1\Sc2ccccc2C1=O)c1ccccc1	-	-	15µM	-	-
CCCCOc1cc(C(=O)NCCN(CC)CC)c2ccccc2n1	-	-	12µM!	.	-
CCC(NC(=O)c1ccccc1NC(=O)C(C)(C)C)C(=O)N1CC(C)OC(C)C1 (stereo not given)	-	.	-	-	-
COc1cc([N+](=O)[O-])cc(/C=N/N(CCC#N)C(C)=O)c1O	5.8µM	-	?	-	-
O=C(Nc1nncs1)c1cccnc1Cl	-	-	-	-	-
Cc1cccc(S(=O)(=O)Nc2ccc(-c3nc4ccc(C)cc4s3)cc2)c1	?	-	18µM	-	-
CCc1c(C)nc2ncnn2c1NCCc1ccc(OC)cc1	5.6µM	-	2.5µM	-	-
CCc1ccc2c(-c3cccc(Cl)c3)nc(=O)n(CC)c2n1	.	12µM	.	.	.
OCCN1CCN(c2nc(-c3ccccc3)c3cc(Cl)ccc3n2)CC1	15µM	-	?	-	-
CC(C)[C@H](N)C(=O)N[C@H]1CCC2C3CC=C4C[C@@H](O)CC[C@]4(C)C3CC[C@@]21C (stereo not given in full)	.	.	.	-	.
O=C(NCCc1ccco1)C(=O)NCC1CCCN1S(=O)(=O)c1ccccc1 (stereo not given)	16µM	-	?	-	-
CC(C)=C1C(=O)NN(c2ccc(F)c(Cl)c2)C1=O	-	-	?	-	-
SMILES	SW480 rereplic	Mito fusion yeast	MCF10A rerep	Integrin act MD	AT treatment
COc1ccccc1NC(=S)NC1CCCCC1	-	-	-	-	-
CC(=O)c1sc(NC(=O)c2ccc3c(c2)OCO3)nc1C	-	-	-	-	-
COc1ccc(CCCC(=O)N/N=C/c2cccc(OC)c2O)cc1C	?	-	1.5µM	-	-
O=C(Nc1nnc(-c2ccco2)o1)c1ccc2ccccc2c1	?	12.6µM	?	-	-
Cc1cccc(Nc2nnc(SC/C(O)=C(\C#N)c3nc4ccccc4[nH]3)s2)c1C	?	-	13µM	-	-
COC(=O)c1cc(=O)n(-c2ccc(F)cc2)c(=Nc2ccc(F)cc2)s1	?	-	5.2µM	-	-
